# According to PubChem BioAssay:
# Activity calls are given as the source filed them. Unless noted, no rule for the calls is given here.
# Tests used:
# [1] = test system: Wnt5a (protein binding on small-molecule microarray); experiment: Wnt5a binders on small-molecule microarray, primary screen, biophysical, 635/667 nm fluorescence (AID 1142); details: 635 nm fluorescence, higher = more signal;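 also: fluorescence read at 667 nm with signal to noise per printed feature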
# [2] = cell viability in Huh7 cells, primary screen, cytotoxicity control for HCV replication inhibitor project, CellTiter-Glo luminescence, basal, 48 h (AID 1143); details: Huh7 HCV replicon, higher = more signal, called active from +8 up or from −8 down;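 also: Huh7 hepatoma cells carrying a hepatitis C replication reporter with no stimulus; test concentration not given here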
# [3] = P. aeruginosa biofilm formation inhibitors, primary screen, PAO1 strain, BacTiter-Glo luminescence, LB-PBS (AID 1144); details: 12 h, higher = more signal
# [4] = CREB reporter modulators without forskolin, primary screen, cell-based, PC12, CRE-LacZ reporter, unstimulated (AID 1145); details: no forskolin, luminescence, 4.5 h, higher = more signal, called active from +8 up or from −8 down
# [5] = CREB reporter modulators under forskolin, primary screen, cell-based, PC12, CRE-LacZ reporter, forskolin-stimulated (AID 1146); details: luminescence, 4.5 h, higher = more signal, called active from +8 up or from −8 down;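 also: PC12 cells with 6xCRE LacZ reporter stimulated by forskolin 10 µM; beta-galactosidase reporter signal reflecting CREB driven transcription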
# [6] = biological target: Streptavidin (Streptomyces avidinii) (UniProt P22629); experiment: streptavidin binders on small-molecule microarray, primary screen, artefact control for SMM compound annotation, biophysical, 635/667 nm fluorescence (AID 1147); details: streptavidin binding, higher = more signal;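 also: signal reflects streptavidin binding to arrayed compounds as a control protein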
# Chain of Streptavidin (Streptomyces avidinii) (P22629 whole entry, looked up): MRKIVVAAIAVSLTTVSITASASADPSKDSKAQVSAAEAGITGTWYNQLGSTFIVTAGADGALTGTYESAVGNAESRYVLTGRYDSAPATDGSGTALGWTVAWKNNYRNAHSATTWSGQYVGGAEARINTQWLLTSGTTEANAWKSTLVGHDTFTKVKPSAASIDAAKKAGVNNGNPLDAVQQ
# [7] = small-molecule binders of probe aInhba, primary screen, biochemical, small-molecule microarray, 635/667 nm fluorescence (AID 1148); details: higher = more signal;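 also: score merges 667nm spot fluorescence with signal-to-noise for antibody binding to printed compounds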
# [8] = biological target: Torsin-1A (Homo sapiens) (UniProt O14656); experiment: torsin A binders from cell lysate, primary screen, small-molecule microarray, wild-type, 635/667 nm (AID 1149); details: COS7 hTOR1A-WT lysate, 635 nm fluorescence, higher = more signal
# Chain of Torsin-1A (Homo sapiens) (O14656 whole entry, looked up): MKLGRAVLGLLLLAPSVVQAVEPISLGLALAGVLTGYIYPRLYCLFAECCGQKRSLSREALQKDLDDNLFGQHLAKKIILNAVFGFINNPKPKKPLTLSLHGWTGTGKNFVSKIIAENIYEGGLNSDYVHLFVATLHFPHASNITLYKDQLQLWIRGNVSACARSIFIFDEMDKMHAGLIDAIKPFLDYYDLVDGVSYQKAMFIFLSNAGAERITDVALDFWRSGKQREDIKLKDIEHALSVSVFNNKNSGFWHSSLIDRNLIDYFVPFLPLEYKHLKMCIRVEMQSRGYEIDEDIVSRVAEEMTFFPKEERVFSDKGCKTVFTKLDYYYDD
# [9] = biological target: Torsin-1A (Homo sapiens) (UniProt O14656); experiment: small-molecule binders of mutant TOR1A in lysate, primary screen, cell lysate, small-molecule microarray, COS7 lysate, 635/667 nm fluorescence (AID 1150); details: COS7 hTOR1A mutant lysate, 635 nm fluorescence, higher = more signal;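 also: score pools 667 nm emission and signal to noise measuring lysate protein binding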
# [10] = test system: Sonic hedgehog protein (Shh); experiment: small-molecule binders of Shh protein, primary screen, biochemical, small-molecule microarray, 635/667 nm fluorescence (AID 1151); details: small-molecule microarray binding, 635 nm fluorescence; higher = more signal;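 also: Shh protein binding to compounds spotted on small-molecule microarray slides; score combines spot fluorescence intensity with signal-to-noise across triplicate slides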
# [11] = E. coli DRC41 culture turbidity changes, primary screen, E. coli filamentation inducer project, strain DRC41, OD650, 48 h (AID 1152);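 also: E. coli MC1000 strain DRC41 lacking acrAB efflux pump and sulA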; details: E. coli DRC41 (acrAB sulA), higher = more signal, called active from +8 up or from −8 down
# [12] = small-molecule binders of probe aLefty1, primary screen, biochemical, small-molecule microarray, 635/667 nm fluorescence (AID 1153); details: higher = more signal;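 also: score merges spot fluorescence with signal-to-noise ratio from the scanned slide images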
# [13] = PSAC antagonists in infected red cells, primary screen, cell-based, P. falciparum Indochina, OD700, 1 h (AID 1154); details: P. falciparum Indochina infected RBC osmotic lysis, higher = more signal, called active from +8 up or from −8 down
# [14] = PSAC antagonists in infected red cells, primary screen, cell-based, P. falciparum Indochina, OD700, 2 h (AID 1155);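 also: lysis reports solute entry through the parasite surface anion channel PSAC; channel blockers reduce lysis of infected cells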; details: P. falciparum Indochina infected erythrocytes, osmotic lysis OD700; higher = more signal, called active from +8 up or from −8 down
# [15] = osmotic lysis modulators in infected erythrocytes, primary screen, PSAC antagonist project, cell-based, P. falciparum Indochina, OD700, 3 h (AID 1156); details: higher = more signal, called active from +8 up or from −8 down
# [16] = PSAC antagonists in infected red cells, primary screen, cell-based, P. falciparum Indochina, OD700, 18 h (AID 1157); details: P. falciparum Indochina infected erythrocytes, osmotic lysis OD700, 18 h; higher = more signal, called active from +8 up or from −8 down
# [17] = modulators of S6 phosphorylation in cells, primary screen, cell-based, A549, cytoblot, luminescence, serum-stimulated (AID 1158); details: A549 phospho-S6 cytoblot, 5 h, higher = more signal;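 also: serum-stimulated A549 lung adenocarcinoma cells; signal is phosphorylated S6 detected by cytoblot immunostaining with HRP secondary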
# [18] = biological target: NADPH oxidase 2 (Homo sapiens) (UniProt P04839); experiment: NOX2-dependent H2O2 signal modulators, primary screen, NOX inhibitor project, cell-based, HEK293-NOX2, PMA-stimulated, Amplex Red fluorescence (AID 1159); details: 45 min, higher = more signal, called active from +8 up or from −8 down; also: test concentration not given here
# Chain of NADPH oxidase 2 (Homo sapiens) (P04839 whole entry, looked up): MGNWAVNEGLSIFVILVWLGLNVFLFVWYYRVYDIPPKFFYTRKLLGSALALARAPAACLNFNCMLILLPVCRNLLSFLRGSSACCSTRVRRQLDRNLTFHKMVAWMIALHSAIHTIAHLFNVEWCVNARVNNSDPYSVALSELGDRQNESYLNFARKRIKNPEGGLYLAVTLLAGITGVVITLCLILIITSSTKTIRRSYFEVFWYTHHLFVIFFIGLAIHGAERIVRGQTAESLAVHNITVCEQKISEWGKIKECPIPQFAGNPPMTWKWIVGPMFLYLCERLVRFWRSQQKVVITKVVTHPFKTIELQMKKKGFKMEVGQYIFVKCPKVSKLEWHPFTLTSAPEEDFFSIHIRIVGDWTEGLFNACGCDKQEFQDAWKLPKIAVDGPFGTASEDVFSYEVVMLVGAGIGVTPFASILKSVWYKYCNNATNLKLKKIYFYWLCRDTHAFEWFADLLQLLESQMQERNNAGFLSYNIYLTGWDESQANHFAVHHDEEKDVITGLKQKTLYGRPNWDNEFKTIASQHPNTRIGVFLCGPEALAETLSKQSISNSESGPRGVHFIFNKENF
# [19] = biological target: NADPH oxidase 4 (Homo sapiens) (UniProt Q9NPH5); experiment: NOX4-dependent H2O2 signal modulators, primary screen, NOX inhibitor project, cell-based, HEK293-NOX4, tetracycline-induced, Amplex Red fluorescence (AID 1160); details: 45 min, higher = more signal, called active from +8 up or from −8 down
# Chain of NADPH oxidase 4 (Homo sapiens) (Q9NPH5 whole entry, looked up): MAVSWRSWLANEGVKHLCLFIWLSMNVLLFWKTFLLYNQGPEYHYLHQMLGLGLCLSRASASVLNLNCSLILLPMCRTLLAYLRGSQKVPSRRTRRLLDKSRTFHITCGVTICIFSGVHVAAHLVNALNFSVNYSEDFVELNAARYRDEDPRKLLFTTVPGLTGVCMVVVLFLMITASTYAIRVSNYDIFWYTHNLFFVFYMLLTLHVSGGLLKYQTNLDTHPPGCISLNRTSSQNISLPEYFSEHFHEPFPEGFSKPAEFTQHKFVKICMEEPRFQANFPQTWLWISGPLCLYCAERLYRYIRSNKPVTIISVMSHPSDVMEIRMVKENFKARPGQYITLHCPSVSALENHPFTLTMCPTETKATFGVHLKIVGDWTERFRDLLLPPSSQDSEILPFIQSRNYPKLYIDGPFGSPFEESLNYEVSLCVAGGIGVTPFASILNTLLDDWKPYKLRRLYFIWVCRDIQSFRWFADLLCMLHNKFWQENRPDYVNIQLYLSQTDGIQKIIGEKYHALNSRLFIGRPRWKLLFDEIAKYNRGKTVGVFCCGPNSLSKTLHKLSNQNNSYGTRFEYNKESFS
# [20] = biological target: NADPH oxidase 5 (Homo sapiens) (UniProt Q96PH1); experiment: NOX5-dependent H2O2 signal modulators, primary screen, NOX inhibitor project, cell-based, HEK293-NOX5, Amplex Red fluorescence (AID 1161); details: HEK293-NOX5, ionomycin, 45 min, higher = more signal
# Chain of NADPH oxidase 5 (Homo sapiens) (Q96PH1 whole entry, looked up): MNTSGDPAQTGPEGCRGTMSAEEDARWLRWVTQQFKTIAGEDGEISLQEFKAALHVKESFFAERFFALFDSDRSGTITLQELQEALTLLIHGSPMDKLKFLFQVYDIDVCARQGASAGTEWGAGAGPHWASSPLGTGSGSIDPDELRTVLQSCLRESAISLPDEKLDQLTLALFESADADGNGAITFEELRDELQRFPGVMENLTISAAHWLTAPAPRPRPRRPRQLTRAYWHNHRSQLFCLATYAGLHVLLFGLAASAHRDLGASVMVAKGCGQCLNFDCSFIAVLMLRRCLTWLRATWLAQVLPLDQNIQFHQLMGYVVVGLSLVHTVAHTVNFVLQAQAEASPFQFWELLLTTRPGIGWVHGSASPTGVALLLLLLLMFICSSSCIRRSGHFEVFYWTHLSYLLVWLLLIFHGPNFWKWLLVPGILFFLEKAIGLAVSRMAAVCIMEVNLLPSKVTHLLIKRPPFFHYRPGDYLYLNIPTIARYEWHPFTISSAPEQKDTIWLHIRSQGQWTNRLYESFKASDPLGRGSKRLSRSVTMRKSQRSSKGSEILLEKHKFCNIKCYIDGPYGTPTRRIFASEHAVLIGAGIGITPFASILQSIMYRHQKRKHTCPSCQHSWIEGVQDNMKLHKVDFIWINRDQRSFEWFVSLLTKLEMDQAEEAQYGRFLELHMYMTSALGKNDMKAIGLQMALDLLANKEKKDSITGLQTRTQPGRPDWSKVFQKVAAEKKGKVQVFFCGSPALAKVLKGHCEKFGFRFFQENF
smiles,measurement,setting,value
CCCCCCC#C[Si](O[C@H](c1ccccc1)c1cn([C@H](CO)Cc2ccccc2)nn1)(C(C)C)C(C)C,composite z-score,[1],-0.193
same,z-score,[2],-0.866 (inactive)
same,z-score,[3],-0.235 (inactive)
same,z-score,[4],-0.215 (inactive)
same,z-score,[5],-0.0183 (inactive)
same,composite z-score,[6],-0.463
same,composite z-score,[7],-0.128
same,composite z-score,[8],-1.01
same,composite z-score,[9],0.211
same,composite z-score,[10],0.537
same,z-score,[11],2.03 (inactive)
same,composite z-score,[12],-0.217
same,z-score,[13],0.704 (inactive)
same,z-score,[14],0.268 (inactive)
same,z-score,[15],-0.55 (inactive)
same,z-score,[16],0.602 (inactive)
same,z-score,[17],0.447
same,z-score,[18],-1.25 (inactive)
same,z-score,[19],-0.227 (inactive)
same,z-score,[20],-2.2
O=C1OCCC/C=C\[C@H]2OC34C=CCN(Cn5nnc6ccccc65)C(=O)[C@H]3N(CCCCCCO)C(=O)[C@@H]4C12 (stereo not given in full),composite z-score,[1],-0.35
same,z-score,[2],-0.599 (inactive)
same,z-score,[3],-2.19 (inactive)
same,z-score,[4],-1.17 (inactive)
same,z-score,[5],-0.729 (inactive)
same,composite z-score,[6],-1.08
same,composite z-score,[7],-0.214
same,composite z-score,[8],1.27
same,composite z-score,[9],1.43
same,composite z-score,[10],0.326
same,z-score,[11],3.64 (inactive)
same,composite z-score,[12],-0.481
same,z-score,[13],3.95 (inactive)
same,z-score,[14],-0.392 (inactive)
same,z-score,[15],-0.193 (inactive)
same,z-score,[16],-0.677 (inactive)
same,z-score,[17],2.58
same,z-score,[18],1.15 (inactive)
same,z-score,[19],0.377 (inactive)
same,z-score,[20],2.11
O=C1OCCC=C[C@H]2OC34C=CCN(CCN5CCOCC5)C(=O)[C@H]3N(CCCCCCO)C(=O)[C@@H]4C12 (stereo not given in full),composite z-score,[1],-0.0312
same,z-score,[2],0.18 (inactive)
same,z-score,[3],-0.134 (inactive)
same,z-score,[4],1.55 (inactive)
same,z-score,[5],0.0231 (inactive)
same,composite z-score,[6],-0.393
same,composite z-score,[7],-0.179
same,composite z-score,[8],0.811
same,composite z-score,[9],-0.839
same,composite z-score,[10],0.65
same,z-score,[11],0.36 (inactive)
same,composite z-score,[12],-0.286
same,z-score,[13],0.683 (inactive)
same,z-score,[14],0.539 (inactive)
same,z-score,[15],0.835 (inactive)
same,z-score,[16],0.353 (inactive)
same,z-score,[17],-0.156
same,z-score,[18],0.658 (inactive)
same,z-score,[19],-0.289 (inactive)
same,z-score,[20],1.67
C[C@@]1([C@@H](NC(=O)c2ccccc2)c2ccc(-c3ccccc3)cc2)C[C@H]1C1CCCCC1,composite z-score,[1],0.367
same,z-score,[2],0.147 (inactive)
same,z-score,[3],-0.232 (inactive)
same,z-score,[4],0.201 (inactive)
same,z-score,[5],0.957 (inactive)
same,composite z-score,[6],1.1
same,composite z-score,[7],0.333
same,composite z-score,[8],0.0627
same,composite z-score,[9],-0.0293
same,composite z-score,[10],-1.1
same,z-score,[11],-2.22 (inactive)
same,composite z-score,[12],0.476
same,z-score,[13],-0.118 (inactive)
same,z-score,[14],0.28 (inactive)
same,z-score,[15],0.833 (inactive)
same,z-score,[16],0.888 (inactive)
same,z-score,[17],0.994
same,z-score,[18],-0.658 (inactive)
same,z-score,[19],-1.06 (inactive)
same,z-score,[20],-0.782
CCOC(=O)C[C@H]1[C@H](OC(=O)Cc2ccc3c(c2)OCO3)[C@@H](NC(=O)c2ccc(-c3ccccc3)cc2)c2cc(OCCCO)ccc2N1C(=O)c1ccc2ccccc2n1,composite z-score,[1],0.317
same,z-score,[2],-4.97 (inactive)
same,z-score,[3],-0.157 (inactive)
same,z-score,[4],4.93 (inactive)
same,z-score,[5],-0.87 (inactive)
same,composite z-score,[6],1.41
same,composite z-score,[7],-0.231
same,composite z-score,[8],-0.184
same,composite z-score,[9],0.438
same,composite z-score,[10],0.0508
same,z-score,[11],1.55 (inactive)
same,composite z-score,[12],-0.0536
same,z-score,[13],8.44 (active)
same,z-score,[14],0.67 (inactive)
same,z-score,[15],-0.352 (inactive)
same,z-score,[16],-0.258 (inactive)
same,z-score,[17],2.85
same,z-score,[18],-2.09 (inactive)
same,z-score,[19],-1.28 (inactive)
same,z-score,[20],-1.21
O=C1O[C@H](c2ccccc2)[C@H](c2ccccc2)N2[C@H]1[C@@H](C(=O)Nc1nc3ccccc3s1)[C@]1(C(=O)Nc3ccc(C#CC4(O)CCCCCC4)cc31)[C@H]2c1ccc(OCCO)cc1,composite z-score,[1],0.248
same,z-score,[2],-1.04 (inactive)
same,z-score,[3],-1.88 (inactive)
same,z-score,[4],-0.402 (inactive)
same,z-score,[5],0.858 (inactive)
same,composite z-score,[6],1.18
same,composite z-score,[7],0.284
same,composite z-score,[8],0.401
same,composite z-score,[9],1.01
same,composite z-score,[10],1.68
same,z-score,[11],-0.558 (inactive)
same,composite z-score,[12],0.338
same,z-score,[13],3.28 (inactive)
same,z-score,[14],1.58 (inactive)
same,z-score,[15],0.501 (inactive)
same,z-score,[16],1.67 (inactive)
same,z-score,[17],-0.239
same,z-score,[18],0.286 (inactive)
same,z-score,[19],0.11 (inactive)
same,z-score,[20],-0.0468
C=CCC(OC(C)=O)[C@@H]1[C@@H](N(Cc2cccc3ccccc23)C(=O)c2ccc(-c3ccccc3)cc2)c2cc(OCCCO)ccc2N1C(=O)Cc1ccc(OC)cc1 (stereo not given in full),composite z-score,[1],0.36
same,z-score,[2],-0.454 (inactive)
same,z-score,[3],-0.266 (inactive)
same,z-score,[4],-0.491 (inactive)
same,z-score,[5],0.117 (inactive)
same,composite z-score,[6],0.311
same,composite z-score,[7],0.0018
same,composite z-score,[8],0.0276
same,composite z-score,[9],-0.265
same,composite z-score,[10],0.179
same,z-score,[11],0.571 (inactive)
same,composite z-score,[12],-0.277
same,z-score,[13],0.177 (inactive)
same,z-score,[14],-0.172 (inactive)
same,z-score,[15],-1.02 (inactive)
same,z-score,[16],0.0144 (inactive)
same,z-score,[17],0.904
same,z-score,[18],-1.6 (inactive)
same,z-score,[19],0.32 (inactive)
same,z-score,[20],0.0661
N#Cc1ccc(NN2C(C(O)c3c(F)cccc3Cl)C=CC3C(=O)N(c4ccccc4)C(=O)C32)cc1 (stereo not given),composite z-score,[1],0.607
same,z-score,[2],0.17 (inactive)
same,z-score,[3],-1.11 (inactive)
same,z-score,[4],0.622 (inactive)
same,z-score,[5],0.201 (inactive)
same,composite z-score,[6],1.35
same,composite z-score,[7],0.419
same,composite z-score,[8],0.513
same,composite z-score,[9],1.35
same,composite z-score,[10],0.585
same,z-score,[11],-0.857 (inactive)
same,composite z-score,[12],0.192
same,z-score,[13],22 (active)
same,z-score,[14],5.46 (inactive)
same,z-score,[15],1.21 (inactive)
same,z-score,[16],1.51 (inactive)
same,z-score,[17],-1.17
same,z-score,[18],-1.1 (inactive)
same,z-score,[19],-3.86 (inactive)
same,z-score,[20],-2.98
COc1ccc([C@H]2C[C@H]3C(Br)=C[C@@H]2C(=O)[C@]32CO2)cc1,composite z-score,[1],-0.0556
same,z-score,[2],0.0402 (inactive)
same,z-score,[3],1.11 (inactive)
same,z-score,[4],2.85 (inactive)
same,z-score,[5],0.357 (inactive)
same,composite z-score,[6],0.256
same,composite z-score,[7],-0.0822
same,composite z-score,[8],-0.0733
same,composite z-score,[9],-0.12
same,composite z-score,[10],0.311
same,z-score,[11],0.834 (inactive)
same,composite z-score,[12],-0.294
same,z-score,[13],1.27 (inactive)
same,z-score,[14],0.581 (inactive)
same,z-score,[15],1.23 (inactive)
same,z-score,[16],0.207 (inactive)
same,z-score,[17],-0.288
same,z-score,[18],-0.0817 (inactive)
same,z-score,[19],0.106 (inactive)
same,z-score,[20],-0.837
